Screens from PubChem BioAssay.
CBX7 AlphaScr = inhibitors of human CBX7 binding to H3K27me3 peptide; O95931; AlphaScreen His6-CBX7 / biotin-H3K27me3 peptide binding; hits give low values; normalised signal (fraction of DMSO) (test concentration not listed); hit rate 1.1% among 66,000; AID 1224903; in the data active means normalised signal below about 0.5
The depositor's hits bear a star. Only a selection was taken, and hits are over-represented in it overall.

SMILES	CBX7 AlphaScr
Cc1cccc(-n2c(/C=C/c3cn(C)c4ccccc34)nc3ccccc3c2=O)c1	0.78
COc1ccc2[nH]c(C)c(CCNCc3cccnc3)c2c1	1.1
O=C1CSC(c2ccc(Cl)cc2)c2c(-c3ccccc3)nn(-c3ccccc3)c2N1 (stereo not drawn)	0.92
COc1ccc2[nH]c(C)c(CCNCc3nc[nH]c3C)c2c1	0.0075*
COc1ccc2[nH]c(C)c(CCNCc3ccc(F)cc3F)c2c1	0.51
Cc1[nH]c2ccccc2c1CCNCc1cccc(F)c1	0.75
O=c1c2ccccc2nc(/C=C/c2ccccc2)n1-c1cccc(Cl)c1	0.97
O=C(c1ccccc1)c1cc(Br)ccc1NC(=O)c1c(F)cccc1F	1.1
O=C(Cn1ncc2c1-c1ccccc1OC2)N1CCC2(CC1)OCCO2	0.85
COc1ccc(-n2nnnc2C2(NCCc3c(C)[nH]c4c(Cl)ccc(Cl)c34)CCCCC2)cc1	0.74
COc1ccc(C2SCC(=O)Nc3c2c(C)nn3-c2ccccc2)cc1 (stereo not drawn)	1
COc1ccc2[nH]c(C)c(CCNCc3cccc4ccccc34)c2c1	0.59
CCCCCC(C)C(C)c1cc(OC)c2c(c1)OC(C)(C)C1=C2CN(CC(N)=O)CC1 (stereo not drawn)	0.38*
c1ccc2c(c1)CNC(c1ccc3c(c1)OCO3)c1cccn1-2 (stereo not drawn)	0.99
COc1ccc(CCNCc2ccccn2)cc1OC	0.27*
Cc1ccc(NC(=O)CN2C(=O)C(C)N=C(c3ccccc3F)c3cc(Cl)ccc32)cc1C (stereo not drawn)	0.97
c1ccc(COc2ccc3[nH]cc(CCN(Cc4ccccc4)Cc4ccccc4)c3c2)cc1	0.75
O=C1CSC(c2ccc(OCc3ccccc3)cc2)c2c(n(C3CCCC3)[nH]c2=O)N1 (stereo not drawn)	0.98
O=C1CSC(c2ccc(OCc3ccccc3)cc2)c2c(n(C3CCCCC3)[nH]c2=O)N1 (stereo not drawn)	1
CCOC(=O)C1(c2ccccc2)CCN(CCC(=O)Nc2ccccc2)CC1	1.1
Fc1ccc(C2CC(c3cccnc3)Nc3ncnn32)cc1 (stereo not drawn)	1.1
Cc1nn(C)c2c1C(c1cccc(Cl)c1)SCC(=O)N2 (stereo not drawn)	0.91
COc1ccc(CCNCc2cccnc2)cc1OC	0.91
CCOC(=O)C1(c2ccccc2)CCN(CC(=O)Nc2cccc(Cl)c2)CC1	0.35*
CN(C)c1ccc(C2SCC(=O)Nc3c2c(-c2ccccc2)nn3-c2ccccc2)cc1 (stereo not drawn)	0.42*
